From PubChem BioAssay come the findings set out here.

Results filed as inconclusive are left out. Calls of active or inactive are those of the source.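 How the source made its calls, unless noted: active means RAM network inhibition above 8.4% in each of two replicates, 3 SD over the compound average; inconclusive means above 8.4% inhibition in only one replicate; inactive means 8.4% inhibition or less in each replicate.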

Assay [1] in a line: reducers of endogenous Her2 protein level, primary screen, SKBR3 breast tumor cells, AlphaScreen, ATP viability (AID 461;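 active means Her2 level under about 52% in both replicate screens, with viability over 70% of control, limit read from the data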;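 on Her2 level: lower value means less Her2 protein in the cells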;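 on viability: percent of carrier control wells set as 100% viability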). As to conditions: 18-24 h, measured here: SKBR3 viability, ATP luminescence, at 10 µM. On the technique in general: Bead proximity is the source of the signal in Alpha formats.
Assay [2] addresses Receptor tyrosine-protein kinase erbB-2 (Homo sapiens) (UniProt P04626). Described as above. Conditions: 18-24 h, at 10 µM, stronger effect = lower value.
A short description of assay [3]: SK-BR-3 cell growth inhibitors, pilot screen, 24 h, human (AID 572;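 active means viability at or below 10% of carrier control in both of two separate runs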;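 further: compound exposure lasted between 18 and 24 h rather than exactly 24 h; 100% = carrier-treated control wells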). Conditions: SK-BR-3 viability, CellTiter-Glo luminescence, at 10 µM, stronger effect = lower value.
A short description of assay [4]: HUVEC growth inhibition – cell-based, human, primary screen (AID 575;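 active means viability at or below 30% in both replicate assays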;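 further: 100% = median of untreated cell wells with 0.1% DMSO on each plate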). As to conditions: HUVEC proliferation, CellTiter-Glo luminescence, 72 h; at 10 µM; stronger effect = lower value. In general terms: ATP-based viability assays read luminescence as a measure of living cells.
Assay [5] in a line: growth inhibitors of H69AR lung tumor, primary screen, human, duplicate replicates (AID 580;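 active means viability at or under a set limit in both replicates, limit being median viability minus 3 SD, cut at about 48% in these data, passing the limit was not always enough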;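 further: 100% = mean luminescence of untreated wells and 0% = no signal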). As to conditions: H69AR lung tumor cells viability, ATP luminescence, 72 h; at 10 µM; stronger effect = lower value.
Assay [6] is described as follows: reversal of MRP1-mediated doxorubicin resistance, pilot screen, H69AR cells, doxorubicin co-treatment (AID 601;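 active means viability loss from added drug above about 55%, and viability with drug at most 40%, in both replicates, limit read from the data, passing the limit was not always enough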). As to conditions: CellTiter-Glo, 72 h, at 10 µM; for differential viability (reversal): stronger effect = higher value.
A short description of assay [7]: 384-well plate pilot, post-Golgi transport modulator project, inhibition of yeast transport mutant growth (AID 636; in the data active means inhibition above about 31%). As to conditions: absorbance 615 nm, about 18 h, stronger effect = higher value.
Assay [8] in a line: growth suppression of yeast trafficking mutant, preliminary HTS, modulators of trafficking downstream of Golgi apparatus project, 1536-format plate, OD 615 nm (AID 637; in the data active means inhibition above about 30%). As to conditions: yeast transport mutant growth, absorbance 615 nm, 18 h; stronger effect = higher value.
Assay [9] can be described thus: OD615 S. cerevisiae growth inhibition, permissive medium, pilot counter-assay, permissive growth control for S. cerevisiae lifespan shortening project (AID 705;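 active means growth inhibition above 25% in both replicates, a cutoff set 3 SD above the mean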). As to conditions: OD615, 24 h, at 10 µM, stronger effect = higher value.
A short description of assay [10]: Restrictive medium S. cerevisiae growth inhibition, OD615, pilot screen of yeast lifespan reduction project, restrictive growth control (AID 706;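 active means growth inhibition above a set limit, 3 SD over mean compound inhibition, in both replicates, cut at about 43% in these data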;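 further: modified DeaD lifespan yeast strain shifted to restrictive glucose medium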). As to conditions: OD615, 48 h, at 10 µM, stronger effect = higher value.
A short description of assay [11]: viability gain of MRP-1-high H69AR cells under doxorubicin, pilot screen, MRP-1 activator project, CellTiter-Glo, duplicate (AID 807;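 active means viability increase at or above a cutoff of the median across tested compounds plus 3 SD, cut at about 8.5% in these data, passing the limit was not always enough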;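 further: compound pretreatment 18-22 h then 72 h combined with doxorubicin; 0% = doxorubicin alone and 100% = vehicle without doxorubicin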). As to conditions: H69AR viability with doxorubicin, CellTiter-Glo luminescence; at 10 µM; stronger effect = higher value.
Assay [12] in a line: growth suppression of beta-catenin knockout HCT116, pilot screen, human colon tumor cells (AID 823;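 active means cell viability at or below a set limit in both duplicate runs, the limit being the all-compound median minus 4 SD, cut at about 23% in these data, passing the limit was not always enough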;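 further: 0% = wells killed by 20 µM Hyamine and 100% = untreated DMSO cell wells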). As to conditions: CellTiter-Glo, 60 h, at 10 µM, stronger effect = lower value.
The nature of assay [13]: growth suppression of PTEN-deleted HCT116, pilot screen, cell-based, HCT116 clonal line, CellTiter-Glo (AID 824;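 active means viability at or below 27.92% in each of two runs, the all-compound median minus 4 SD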;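 further: 0% = 20 µM Hyamine control and 100% = vehicle cell control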). Conditions: 60 h, at 10 µM, stronger effect = lower value.
Assay [14] is described as follows: inhibitors of the yeast RAM network, pilot screen, dse1pr::URA3 reporter, 5-FOA selection (AID 869;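 active means inhibition over a set limit, the all-compound mean plus 3 SD, in both replicate runs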;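 further: 0% = DMSO wells with no growth and 100% = 10 µM 1-NA-PP1 with full growth; RAM network block rescues cells from 5-FOA so hits raise OD615 growth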). As to conditions: S. cerevisiae dse1pr::URA3 5-FOA growth, OD615, 2 d; at 10 µM; stronger effect = higher value; strain carries analog-sensitive mutant Cbk1 kinase.
Assay [15] is described as follows: RAM signaling pathway blockade in yeast – S. cerevisiae, Pdr1DBD-CYC8 efflux-inhibited sensitized strain, primary screen (AID 1298).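 Further: 0% = DMSO untreated cells without growth and 100% = 10 µM 1-NA-PP1 full growth; higher means more yeast growth rescued from 5-FOA killing.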 Conditions: S. cerevisiae cbk1-as DSE1-URA3 strain, 5-FOA growth OD615, 2 d; at 50 µM; stronger effect = higher value.
[16] abbreviates: H69AR cells + 2 uM doxorubicin, measured here: viability with 2 uM doxorubicin, stronger effect = lower value.
Where [17] appears, read: H69AR cells, compound alone cytotoxicity.

Sequence of Receptor tyrosine-protein kinase erbB-2 (Homo sapiens) (P04626 whole entry, looked up): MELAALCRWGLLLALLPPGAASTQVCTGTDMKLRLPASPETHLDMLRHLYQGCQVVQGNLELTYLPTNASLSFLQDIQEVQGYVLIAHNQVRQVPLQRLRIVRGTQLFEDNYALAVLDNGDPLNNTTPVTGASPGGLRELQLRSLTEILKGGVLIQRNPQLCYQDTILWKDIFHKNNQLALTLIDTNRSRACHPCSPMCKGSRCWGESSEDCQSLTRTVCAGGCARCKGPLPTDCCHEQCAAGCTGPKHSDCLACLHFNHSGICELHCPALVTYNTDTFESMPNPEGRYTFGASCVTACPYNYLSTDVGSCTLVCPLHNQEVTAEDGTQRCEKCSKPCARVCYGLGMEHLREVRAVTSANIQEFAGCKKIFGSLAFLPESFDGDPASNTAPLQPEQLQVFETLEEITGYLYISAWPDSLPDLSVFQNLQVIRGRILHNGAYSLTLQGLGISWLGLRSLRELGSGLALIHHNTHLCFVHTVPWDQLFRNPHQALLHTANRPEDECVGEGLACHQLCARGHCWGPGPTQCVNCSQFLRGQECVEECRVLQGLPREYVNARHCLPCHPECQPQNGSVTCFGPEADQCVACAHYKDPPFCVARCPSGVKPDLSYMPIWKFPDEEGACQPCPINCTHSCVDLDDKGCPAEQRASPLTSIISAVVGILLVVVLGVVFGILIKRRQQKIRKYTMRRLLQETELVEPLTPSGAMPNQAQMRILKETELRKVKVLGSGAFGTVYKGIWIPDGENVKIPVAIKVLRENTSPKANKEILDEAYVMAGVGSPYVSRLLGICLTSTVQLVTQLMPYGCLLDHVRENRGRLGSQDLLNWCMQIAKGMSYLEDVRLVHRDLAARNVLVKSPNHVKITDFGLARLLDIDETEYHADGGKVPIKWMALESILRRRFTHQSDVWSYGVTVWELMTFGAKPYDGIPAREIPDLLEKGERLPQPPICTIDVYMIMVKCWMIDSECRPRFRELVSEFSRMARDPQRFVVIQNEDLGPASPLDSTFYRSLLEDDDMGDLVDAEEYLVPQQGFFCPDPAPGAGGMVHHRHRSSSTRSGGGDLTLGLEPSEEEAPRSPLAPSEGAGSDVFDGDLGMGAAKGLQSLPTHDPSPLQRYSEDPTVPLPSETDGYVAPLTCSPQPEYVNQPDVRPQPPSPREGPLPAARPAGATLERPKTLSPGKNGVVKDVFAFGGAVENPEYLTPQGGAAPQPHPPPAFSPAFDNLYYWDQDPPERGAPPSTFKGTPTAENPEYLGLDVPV

As usually defined, the viability is a read-out of living cells in per cent, often relative to untreated cells. In general, inhibition refers to the relative decrease from the control value, in per cent. For the compound `O=C(Nc1ccc2c(c1)OCCO2)c1cnc2n(c1=O)CCS2`, the viability in [1] is 85.5%; in assay [3] it was 85.5% (inactive); in assay [4], 105% (inactive); in assay [5] it was 79.4% (inactive); in [6] (setting [16]), 78.7%; in assay [6] (setting [17]) it was 79.4%. The viability in assay [12] was 106% (inactive); in assay [13], 104% (inactive). In addition, the Her2 level in assay [2] is 80.5% (inactive). Moreover, the differential viability (reversal) in assay [6] (H69AR cells + 2 uM doxorubicin) was 0.765% (inactive). Also, the inhibition in assay [7] was 0.93% (inactive); in assay [8], -2.95% (inactive); in assay [14], 1.6% (inactive). Further, the growth inhibition was -17.9% (inactive) in assay [9] and 2.96% (inactive) in assay [10]. Further, the viability increase in assay [11] is 3.01% (inactive). In addition, the RAM network inhibition in [15] was 4.19% (inactive).
As to `Cc1cc(C)c(NC(=O)Cn2cc3c(n2)CCCC3)c(C)c1`, the viability was 87.5% in [1]; 87.5% (inactive) in assay [3]; 104% (inactive) in assay [4]; 96.5% (inactive) in assay [5]; 100% in assay [6] (setting [16]); 96.5% in assay [6] (setting [17]). Moreover, the viability in assay [12] is 109% (inactive); in [13] it was 94.9% (inactive). Besides, in assay [2], the Her2 level was 103% (inactive). In assay [6] (H69AR cells + 2 uM doxorubicin), the differential viability (reversal) is -3.94% (inactive). Moreover, the inhibition in assay [7] is -6% (inactive); in [8], 5.74% (inactive); in assay [14] it was 2.3% (inactive). Besides, the growth inhibition was 6.13% (inactive) in [9] and 12.4% (inactive) in [10]. Also, the viability increase in assay [11] was -0.84% (inactive). Also, the RAM network inhibition in [15] is 4.34% (inactive).
As for `Cc1ccccc1-n1c(Cn2c(=O)sc3ccccc32)nnc1SCC(N)=O`, the viability in [1] is 96.5%; in [3], 96.5% (inactive); in assay [4], 92.3% (inactive); in [5] it was 84.8% (inactive); in assay [6] (setting [16]), 78.6%; in [6] (setting [17]), 84.8%. Further, the figures for the viability in [12] and in [13] were 107% (inactive) and 106% (inactive), respectively. Also, the Her2 level in assay [2] is 94.5% (inactive). In addition, the differential viability (reversal) in assay [6] (H69AR cells + 2 uM doxorubicin) is 6.29% (inactive). The results for the inhibition in assay [7], in assay [8] and in assay [14] were -6.27% (inactive), -1.97% (inactive) and 0.455% (inactive), respectively. Besides, the growth inhibition is -3.65% (inactive) in assay [9] and -3.06% (inactive) in assay [10]. For the same compound, in [11], the viability increase is 1.68% (inactive). In addition, the RAM network inhibition in assay [15] is 4.35% (inactive).
With `CCOc1ccc(-c2nnc(SCC(=O)N3CCN(c4ccccc4)CC3)o2)cc1`, the viability in assay [1] is 103%; in [3], 103% (inactive); in assay [4], 99.5% (inactive); in assay [5] it was 86.5% (inactive); in assay [6] (setting [16]), 88.5%; in [6] (setting [17]) it was 86.5%. Moreover, the viability in assay [12] was 102% (inactive); in assay [13], 97.3% (inactive). In addition, the Her2 level in assay [2] is 96% (inactive). In assay [6] (H69AR cells + 2 uM doxorubicin), the differential viability (reversal) was -2.04% (inactive). For the same compound, the values for the inhibition in [7], in [8] and in [14] were -3.73% (inactive), -3.28% (inactive) and 2.71% (inactive), respectively. Moreover, the growth inhibition in assay [9] was -3.14% (inactive); in assay [10], 2.85% (inactive). Besides, in [11], the viability increase is -0.66% (inactive). The RAM network inhibition in [15] is 3.72% (inactive).
Take `COc1ccc(C(=O)NCC(=O)NC2=NCCS2)cc1`: the viability is 100% in [1]; 100% (inactive) in [3]; 120% (inactive) in [4]; 102% (inactive) in assay [5]; 91% in [6] (setting [16]); 102% in assay [6] (setting [17]). Besides, the values for the viability in assay [12] and in assay [13] were 102% (inactive) and 98.1% (inactive), respectively. Besides, the Her2 level in [2] was 104% (inactive). Also, the differential viability (reversal) in assay [6] (H69AR cells + 2 uM doxorubicin) was 10.7% (inactive). Also, the inhibition in assay [7] was -4.67% (inactive); in assay [8], 0.33% (inactive); in assay [14], 1.56% (inactive). For the same compound, the figures for the growth inhibition in [9] and in [10] were -1.83% (inactive) and -4.44% (inactive), respectively. Further, the viability increase in assay [11] was -1.93% (inactive). Moreover, in assay [15], the RAM network inhibition was 2.03% (inactive).
